# Results from PubChem BioAssay AID686978 (National Center for Advancing Translational Sciences (NCATS), 2013).
# Screen size: about 420,000 compounds; about 64,000 (15%) were called active. Not shown: some 27% with an inconclusive outcome. The call rests on the fitted dose curve; in most records, active means well fitted inhibition curve with a large enough effect; inconclusive means small, poorly fitted or top-dose-only effect; inactive means flat fitted curve, though single readings scatter. Not all results are given here. Square brackets hold non-standard residues; d marks the D form. Peptide text beside a SMILES is read from it. ξ: configuration not given here. Ac5c = NC1(C(=O)O)CCCC1; ξS = NC(CO)C(=O)O
# Assay: qHTS for Inhibitors of human tyrosyl-DNA phosphodiesterase 1 (TDP1): qHTS in cells in absence of CPT; further: nearly all actives have a fitted effect of over 55% in size
# Conditions: DT40 Tdp1-/- hTDP1 cells, no CPT, ATP luminescence, 48 h; activity change, negative = growth inhibition: at 46.2 µM (top of the series)
# Method in brief: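 Growth of hTDP1-complemented DT40 Tdp1-knockout cells is measured by ATP luminescence after at least 48 hr compound exposure at 37 °C, with DMSO substituting for the 20 nM CPT used in the parallel screen.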
# On the % scale 0 is the no-effect control and ±100 the full control effect; potency means the concentration at half of the fitted maximal effect.
SMILES,"activity change, negative = growth inhibition",Potency
COc1ccc(C(C(O)C(=O)c2c[nH]c3ccccc23)N2CCN(c3ccccc3)CC2)cc1 (stereo unspecified),,25.9 µM (active)
CC(CO)N1CCS(=O)(=O)CC1 (stereo unspecified),-14% (inactive),
O=C(NNC(=S)Nc1ccc(Br)cc1Cl)c1ccco1,-8.5% (inactive),
CCOc1ccc(OCCSc2nc3ccccc3n2CC(=O)O)cc1,-18.2% (inactive),
Cc1cc(/C=N/n2cnnc2)c(C)n1-c1cccc(C(=O)O)c1,-0.81% (inactive),
O=C1NC[C@H](CCCCN2C[C@H](Cc3ccc(O)cc3)N(CCc3ccccc3)C(=O)C2=O)N(CCc2ccccc2)C1=O,-4.41% (inactive),
O=C(CCc1c[nH]c2ccccc12)NCCOc1ccccc1,-22.9% (inactive),
OCCC1CN(Cc2cccc(O)c2)CCN1CCc1ccccc1 (stereo unspecified),-27% (inactive),
CCOC(=O)N1CCN(C(=O)C2CCN(S(C)(=O)=O)CC2)CC1,-4.04% (inactive),
CCOC(=O)c1ccc(NC(=O)Cn2c(=O)cc(C)c3c(C)nn(-c4cccc(F)c4)c32)cc1,,18.4 µM (active)
COc1ccc(-c2oc3ncnc(NCCCO)c3c2-c2ccc(OC)cc2)cc1,,16.4 µM (active)
COc1ccc(C(=O)COC(=O)CCCC(=O)Nc2cc(C(F)(F)F)ccc2Cl)cc1,-26.7% (inactive),
CC(OC(=O)c1c(F)cccc1F)C(=O)NCCC1=CCCCC1 (stereo unspecified),-21.2% (inactive),
Cc1[nH]c2ccccc2c1/C=N/NC(=O)CNC(=O)c1ccc2c(c1)OCO2,-24.4% (inactive),
COc1ccc(C)cc1NC(=O)Nc1ccccc1SC,-14% (inactive),
COC(=O)c1ccc2c(=O)n(CCN3CCOCC3)c(SCC(=O)Nc3cccc(OC)c3)nc2c1,0.614% (inactive),
COc1ccc(C(=O)CSc2nnc(-c3ccco3)o2)cc1,-17.3% (inactive),
CC1(C)CC(=O)C2=C(C1)NCN(CCCN1CCOCC1)C2,-11.2% (inactive),
Cc1cc(-c2ccc(C)c(S(=O)(=O)Nc3ccc(S(N)(=O)=O)cc3)c2)on1,1.72% (inactive),
CC1C(C)N(C(=O)CCl)c2ccccc2N1C(=O)CCl (stereo unspecified),,0.58 µM (active)
O=C(NCc1ccccc1)c1cc(-c2cccc(Cl)c2)on1,-15.6% (inactive),
CCC(C)(C(=O)NC1CCCCC1)N(C)C(=O)c1ccc2c(c1)OCO2 (stereo unspecified),-9.92% (inactive),
CN(c1ccccc1)S(=O)(=O)c1cc(C(=O)OCC(=O)N2CCN(C(=O)c3ccco3)CC2)ccc1Cl,,23.1 µM (active)

SMILES,"activity change, negative = growth inhibition",Potency
Cn1c(=O)c2c(nc(NCCc3ccccc3)n2Cc2ccccc2Br)n(C)c1=O,-22.3% (inactive),
O=C(OCCN1C(=O)c2ccccc2C1=O)[C@@H]1CC(O)CN1S(=O)(=O)c1ccccc1[N+](=O)[O-] (stereo partly specified),4.14% (inactive),
CCOC(=O)c1cccc(NC(=O)CCOc2ccccc2)c1,-11.2% (inactive),
O=C(NCCCc1ccccc1)C1CCC(CNc2c(N3CCCCC3)c(=O)c2=O)CC1 (stereo unspecified),-14.4% (inactive),
CCCC(CCC(=O)OC)(C(=O)OCC)c1csc(N)n1 (stereo unspecified),-2.44% (inactive),
Cc1cc(=O)oc2cc(OCC(=O)Nc3nnc(C4CC4)s3)ccc12,-15.1% (inactive),
Cc1ccc(S(=O)(=O)NCCC(=O)NNC(=O)C2COc3ccccc3O2)cc1 (stereo unspecified),-20.6% (inactive),
CC1(C)S[C@@H]2[C@H](N=CN3CCCCCC3)C(=O)N2[C@H]1C(=O)O,-23.2% (inactive),
Cc1ccc(S(=O)(=O)N2CCC(Oc3ccc(-n4cnnn4)cc3)CC2)cc1,-1.55% (inactive),
Cc1ccc(CNS(=O)(=O)CCNC(=O)c2ccccc2)cc1,-5.2% (inactive),
Cc1ccc(CSCCNC(=O)CN(c2ccc(F)cc2)S(C)(=O)=O)cc1,-11.4% (inactive),
Cc1nc2ccc(S(=O)(=O)NCC(=O)O)cc2s1,-26.2% (inactive),
Cc1cc(C(=O)CCC(=O)NNC(=O)c2ccccc2O)c(C)s1,-27.6% (inactive),
O=C(NOCc1ccccc1)c1cccc([N+](=O)[O-])c1,-4.33% (inactive),
CCCS(=O)(=O)N1CCN=C1SCc1cccc(F)c1,-26.5% (inactive),
CCC(C)NCC(=O)Nc1ccc([N+](=O)[O-])cc1C(=O)Nc1ccccc1F (stereo unspecified),-23% (inactive),
COc1cc(C)c(C)cc1S(=O)(=O)N1CCCc2ccccc21,,16.4 µM (active)
Cc1ccccc1C(=O)Nc1ccccc1Sc1ccccc1,-4.96% (inactive),
CCOCCCNC(=O)C(NC(=O)c1ccccc1O)c1ccccc1 (stereo unspecified),-7.83% (inactive),
Fc1ccccc1Cc1ccc(Cl)nn1,5.81% (inactive),
N/C(Cc1ccc([N+](=O)[O-])cc1)=N\OC(=O)C1CCCCC1,-0.701% (inactive),
CC(=O)c1ccc(NC(=O)CCc2nc(-c3ccc(C)cc3)no2)cc1,,16.4 µM (active)
Cc1ccc(N2C(=O)C(Cc3ccccc3)NC2=S)cc1 (stereo unspecified),-9.36% (inactive),

SMILES,"activity change, negative = growth inhibition",Potency
CC(C)(C)OC(=O)N1CCC(NC(=O)c2[nH]cnc2C(=O)N[C@@H](Cc2ccccc2)C(=O)OCc2ccccc2)CC1,,13 µM (active)
COc1ccc(NC(=O)c2ccc3oc(=O)c(S(=O)(=O)c4ccc(F)cc4)cc3c2)c(OC)c1,,inactive
Cc1ccccc1Nc1c([N+](=O)[O-])ccc2nonc12,-9.27% (inactive),
Cc1nc(N)sc1-c1ccccc1,-23.1% (inactive),
NC1=C([N+](=O)[O-])C(c2ccccc2)C2=C(CCCC2=O)O1 (stereo unspecified),2.25% (inactive),
Cc1cccc(NS(=O)(=O)c2ccc(C)c(C(=O)NCc3cccnc3)c2)c1,-12.3% (inactive),
CCOC(=O)c1ccccc1NC(=O)c1sc2nc(-c3ccc(F)cc3)cn2c1C,-0.672% (inactive),
O=C(NC1CC1)c1ccc(-c2ccccc2)cc1,,11.6 µM (active)
O=S(=O)(Nc1ccc(OC(F)(F)F)cc1)c1cccc2nonc12,-26.6% (inactive),
CCCCNC(=O)C[C@@H]1C[C@@]2(C(=O)OCC)CCC=C2N(Cc2ccco2)C1=O,-10.6% (inactive),
CN(c1ccc(OCC(=O)NC2=NCCS2)cc1)S(=O)(=O)c1ccc(F)cc1,-12.9% (inactive),
Cc1c(C(=O)N2CCCC2)c(S(=O)(=O)NCC(C)c2ccccc2)c(C)n1C (stereo unspecified),-3.35% (inactive),
COc1ccc(F)c(CN2CCC3(CCC(CNC(=O)c4ccn(C)n4)O3)CC2)c1 (stereo unspecified),-14.8% (inactive),
CCNC(=O)COc1cc(C)c(Br)c(C)c1,1.43% (inactive),
CC(C)n1ncc2c(C(=O)N3CCN(Cc4cccs4)CC3)cc(C3CC3)nc21,,25.9 µM (active)
CCOC(=O)CN1C(C(=O)c2ccccc2)=C(OC(=O)C(C)(C)C)c2ccccc2S1(=O)=O,,14.6 µM (active)
O=C(NCC1CC1)c1onc(CSc2ccccc2)c1C(=O)NCC1CC1,,20.6 µM (active)
Cc1ccccc1OCC(=O)Nc1ccc(N2CCN(C(=O)C(C)C)CC2)c(Cl)c1,,6.51 µM (active)
O=C(NCCc1ccccc1)c1ccc(OCCOc2ccccc2)cc1,2.77% (inactive),
Cc1ccc(NC(=O)CSc2sc3c(O)cc(=O)[nH]c3c2C#N)cc1C,0.436% (inactive),
CC(C)CCn1cnc2c1c(=O)n(CC(=O)NC(N)=O)c(=O)n2Cc1ccccc1,5.92% (inactive),
CCOc1cc(NC(=S)NCc2ccco2)c(OCC)cc1NC(=O)c1ccco1,-26.8% (inactive),
Cc1cccc(-c2ncc(CN3CCC(CO)(CCCc4ccccc4)CC3)cn2)c1,,23.1 µM (active)

SMILES,"activity change, negative = growth inhibition",Potency
Cc1ccc(NC(=O)CCC(=O)N/N=C/c2ccco2)c(C)c1,-0.547% (inactive),
COc1ccccc1OC(C)C(=O)Nc1ccc(S(=O)(=O)Nc2nccs2)cc1 (stereo unspecified),3.49% (inactive),
COc1ccc(C(=O)Oc2ccc(-c3nnco3)cc2)cc1S(=O)(=O)N1CCOCC1,-22.7% (inactive),
Cc1ccc2nc(Nc3ccccc3O)nc(-c3ccccc3)c2c1,-8.65% (inactive),
Cc1ccccc1NC(=O)c1ccccc1,-3.3% (inactive),
CCOc1ccccc1NC(=O)C1=C(C)Nc2ncnn2C1c1ccc(NC(C)=O)cc1 (stereo unspecified),-21% (inactive),
CC(=O)c1ccc(OCCN2CCOCC2)cc1,-1.61% (inactive),
Cc1cc(-c2nc(C)c(-c3nnc(SCC(=O)Nc4ccccc4)n3C)s2)no1,4.42% (inactive),
C#CCOc1ccccc1/C=C1/C(=O)ON=C1C,,14.6 µM (active)
COc1cccc(OC)c1C(=O)OCC(=O)/C(C#N)=C(\C)N,-3.38% (inactive),
N#Cc1cccc(OC(=O)c2ccc3c(=O)n4c(nc3c2)CCC4)c1,-17.1% (inactive),
COc1ccc(/C=C/c2ccccn2)cc1OC,,12.6 µM (active)
O=C(Nc1ccn(Cc2ccccc2F)n1)c1ccc(COc2ccc(Cl)cc2Cl)o1,,25.9 µM (active)
C=O,1.38% (inactive),
CSc1nnc2c(n1)OC(c1cn(C)c3ccccc13)N(C(C)=O)c1ccccc1-2 (stereo unspecified),-3.8% (inactive),
CCOC(=O)C(CO)NC(=O)C1(NC(C)=O)CCCC1 (stereo unspecified) (Ac-[Ac5c]-[ξS]-OEt),18.1% (inactive),
CCOC(=O)c1ccc(S(=O)(=O)N(CCO)Cc2cc3cc(OC)c(OC)cc3[nH]c2=O)cc1,-29.3% (inactive),
Cc1ccccc1C(=O)Nc1ccc(N2CCCCCC2)cc1,,9.2 µM (active)
COC1=CC(=O)OC(C)(c2ccccc2)C1 (stereo unspecified),-8.45% (inactive),
Cc1ccc(N(C(=O)Cc2cccs2)C2C=CS(=O)(=O)C2)cc1Cl (stereo unspecified),-5.03% (inactive),
Brc1ccc(-c2n(-c3ccccn3)c3ccccc3[n+]2-c2ccccn2)cc1,,13 µM (active)
Cc1cc(NC(=O)c2cccc(N3C(=O)CCC3=O)c2)no1,-17.9% (inactive),
COc1ccc(NC(=O)C(=O)NCc2ccco2)cc1,-2.26% (inactive),

SMILES,"activity change, negative = growth inhibition",Potency
O=C(COC(=O)CCc1ccc(S(=O)(=O)N2CCOCC2)cc1)Nc1cccc(Cl)c1,5.37% (inactive),
O=C(NC(c1ccccc1)c1ccccc1)N1CCN(CCO)CC1,-19% (inactive),
CCOc1ccc(OCC)c(Nc2nc3ccccc3n3nnnc23)c1,-5.32% (inactive),
Cc1cc([N+](=O)[O-])c(N2CCC[C@@H]2C(=O)O)c([N+](=O)[O-])c1,-16.3% (inactive),
CC(=O)NS(=O)(=O)c1ccc(NC(=O)C2C3C=CC(C3)C2C(=O)O)cc1 (stereo unspecified),0.129% (inactive),
CN(C(=O)CSc1nnc(C2CC2)n1C)C1CCCc2ccccc21 (stereo unspecified),6.04% (inactive),
c1ccc(-c2[nH]ncc2-c2nc3ccccc3[nH]2)cc1,6.23% (inactive),
CSc1nc(-c2ccccc2)nc(C(Cl)Cl)n1,,2.31 µM (active)
O=S1(=O)CC/C(=N\Nc2ccc(F)cc2)c2ccsc21,-24.8% (inactive),
CCOC(=O)N1CCC(NC(=O)Cn2cc3c(n2)CCCCC3)CC1,-11.3% (inactive),
COc1ccccc1OCC(=O)O/N=C(\N)c1ccccn1,-2.18% (inactive),
O=C1CC(c2ccccc2)=NN1c1ccc([N+](=O)[O-])cc1,,16.4 µM (active)
COc1cc(OC)c(NC(=O)c2cnc(N3CCCC3)nc2C)cc1Cl,-19.9% (inactive),
CCOC(=O)CSc1nnc(-c2ccc([N+](=O)[O-])cc2)o1,-10.3% (inactive),
COc1ccc(OC)c(NC(=O)CN2CCCN(Cc3cc(C)ccc3C)S2(=O)=O)c1,,18.4 µM (active)
Cc1cc(C(=O)N/N=C\C(Br)=C\c2ccccc2)c(C)o1,,16.4 µM (active)
CCn1ccnc1CNC(=O)CC1C(=O)NCCN1Cc1ccc(F)cc1Cl (stereo unspecified),1.09% (inactive),
COc1cccc(C(=O)NC2(C(F)(F)F)C(=O)Nc3c2c(=O)[nH]c(=O)n3-c2ccc(C)cc2)c1 (stereo unspecified),,23.1 µM (active)
Cc1ccc(CN(CC(=O)NC2CCCCC2)C(=O)c2csnn2)cc1,-12% (inactive),
